Assay outcomes from PubChem BioAssay.
The full list was thinned out, with hits kept by preference.
ST2 IL33 inh = blocks human ST2 binding to IL-33; Q01638; AlphaLISA ST2-Fc/biotin-IL-33 interaction, 1 h; inhibition, % for hits at 17 µM; 78,000 tested, 2.3% active; in the data active means inhibition above about 30%
Target sequence (Q01638 whole entry, looked up): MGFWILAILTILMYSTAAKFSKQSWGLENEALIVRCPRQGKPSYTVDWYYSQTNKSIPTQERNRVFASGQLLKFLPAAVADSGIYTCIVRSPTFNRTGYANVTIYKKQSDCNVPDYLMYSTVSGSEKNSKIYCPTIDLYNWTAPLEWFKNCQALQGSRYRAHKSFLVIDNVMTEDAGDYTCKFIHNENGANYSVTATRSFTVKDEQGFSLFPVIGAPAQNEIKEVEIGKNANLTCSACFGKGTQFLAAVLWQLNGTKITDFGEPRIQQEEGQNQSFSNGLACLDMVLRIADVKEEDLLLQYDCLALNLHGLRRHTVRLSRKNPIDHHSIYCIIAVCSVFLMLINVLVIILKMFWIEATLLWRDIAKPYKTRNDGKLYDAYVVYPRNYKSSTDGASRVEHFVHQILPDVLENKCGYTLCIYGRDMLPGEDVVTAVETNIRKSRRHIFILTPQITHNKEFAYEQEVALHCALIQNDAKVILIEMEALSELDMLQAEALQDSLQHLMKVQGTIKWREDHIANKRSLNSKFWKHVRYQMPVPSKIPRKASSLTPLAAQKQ
* hit, by the source's call; i = inactive.

SMILES	ST2 IL33 inh
Cc1nc2nc(SCc3cc(=O)n4c(C)cccc4n3)nn2c(C)c1Cc1ccccc1	i
Cc1ccc(C(=O)N[C@H]2CO[C@H]3[C@@H]2OC[C@@H]3n2nnnc2-c2ccc(N(C)C)cc2)cc1	i
Cc1ccc(NC(=O)C2CC(=O)OC23CCCCC3)c([N+](=O)[O-])c1 (stereo not drawn)	i
O=[N+]([O-])c1ccc2nn(-c3ccccc3)nc2c1	i
COc1ccc2oc(=Nc3ccc(C#N)cc3)c(C(=O)Nc3ccccc3)cc2c1	i
N#CCc1nc(-c2ccccc2)cs1	i
CC(=O)Nc1ccc(N=Cc2cccc([N+](=O)[O-])c2O)cc1	i
CCOC(CCNC(=O)c1cc2cc3ccc(OC)cc3nc2s1)OCC	i
O=C1C[C@H]2CC[C@@H](CN1)N2Cc1cn[nH]c1-c1ccc(F)cc1	i
O=C1c2ccccc2C(=O)N1CC(O)COc1ccccc1 (stereo not drawn)	i
Cc1ccc(N2C(=O)C3Sc4[nH]c(=O)sc4C(c4ccccc4)C3C2=O)cc1 (stereo not drawn)	34%*
COc1cccc(N2CC(NC(=O)C3CCCCC3)CC2=O)c1 (stereo not drawn)	i
Cc1ccc(C(=O)c2c[nH]c3ccc(Br)cc3c2=O)cc1	33%*
C=C(C)COc1ccc(C(=O)NC(CC)c2cnn(C)c2)cc1 (stereo not drawn)	i
CCCCOc1ccc(C(=O)N(c2ccc(Br)cc2)C2C=CS(=O)(=O)C2)cc1 (stereo not drawn)	i
Cc1ccoc1C(=O)NC1CCCN(C2CCN(C)CC2)C1 (stereo not drawn)	i
CCOc1ccc(-c2csc(=Nc3ccccc3)n2CCN2CCOCC2)cc1	i
O=C1CCN(C(=O)c2nn(CCc3ccccc3)c3c2CN(C(=O)Cc2cccs2)CC3)CCN1	33%*
Cc1ccc(NCCC(=O)c2ccc(C)o2)cc1	31%*
O=S1(=O)N=C(c2cccc(Cl)c2)Nc2ccccc21	i
O=C1C(Nc2ccccc2)=CC(c2ccc(O)cc2)N1c1ccccc1 (stereo not drawn)	i
Cc1cc(OCc2nc3ccccc3[nH]2)ccc1C(C)C	i
O=C(c1ccncc1)N1CCCC(CCc2ccccc2C(F)(F)F)C1 (stereo not drawn)	i
O=C(Nc1ccc(Oc2ccccc2F)cc1)C1CCN(Cc2ccccn2)CC1	i
COc1cc(-c2nnc(SCC(=O)N3CCc4ccccc43)o2)cc(OC)c1OC	i
SMILES	ST2 IL33 inh
CC(=O)Nc1ccc(/C=C2/SC(=Nc3ccccc3)NC2=O)cc1	31%*
O=C(COC(=O)c1ccccc1O)c1ccc(Br)cc1	90%*
COc1cc(OC)c(OC)cc1CN1CCN(c2cc(C)ccc2C)CC1	35%*
COc1ccc(NC(=O)CC2SC(N)=NC2=O)c([N+](=O)[O-])c1 (stereo not drawn)	i
Cc1ccc(S(=O)(=O)N=C(Nc2ccccn2)c2ccccc2)cc1	i
COC(=NS(=O)(=O)c1ccc(Cl)cc1)c1ccccc1	i
C(=Nc1cc(-c2ccccc2)nn1-c1ccccc1)c1cccnc1	33%*
Cc1cccc(NS(=O)(=O)c2ccc3c(c2)c(=O)n(C)c(=O)n3C)c1C	i
CCOC(=O)c1cc2c(ccc3oc4c(c32)CCCC4)oc1=O	i
COc1ccc(C2C(C(=O)Nc3ccc(F)c(Cl)c3)CC(=O)N2c2ccc(OC)cc2)cc1 (stereo not drawn)	i
COc1ccc(OC)c(NC(=O)c2c(OC)cccc2OC)c1	35%*
Cc1ccc(NC2CCCN(C(=O)c3cc(=O)c4ccccc4o3)C2)cc1C (stereo not drawn)	i
CN(CCCNC(=O)C1CCCN1c1nnc(N2CCCC2=O)s1)C1CCCCC1 (stereo not drawn)	i
COc1ccc(-c2nnc(Nc3nc4ccc(OC)cc4s3)o2)cc1	i
Cc1cc(C)c2c(=O)cc(C3C(=O)c4ccccc4C3=O)[nH]c2c1	i
N#Cc1nc(COc2ccc(Br)cc2)oc1N1CCCC1	72%*
O=[N+]([O-])c1ccccc1Oc1ccccc1	30%*
COc1ccc2nc(NC(=O)c3ccccc3Br)sc2c1	i
Cc1nn(S(=O)(=O)c2ccccc2[N+](=O)[O-])c(C)c1Sc1ccc([N+](=O)[O-])cc1	43%*
COc1ccc(-c2ccc(C)nc2N)c(OC)c1	i
COc1cc(NC(=O)c2cc3cc4ccc(Cl)cc4nc3o2)cc(OC)c1OC	i
CN1C(=O)C2(CCN(C(=O)[C@@H](N)Cc3cnc[nH]3)CC2)c2ccccc21	i
COc1cc(NC(=O)Nc2nc3c(s2)C[C@]2(C)CC[C@@H]4[C@H](OC(=O)[C@H]4C)[C@H]2[C@@H]3C)cc(OC)c1	i
Cc1nc2c(sc3cc([N+](=O)[O-])cc(Sc4ccccc4)c32)c(=O)n1C	i
CCC1(C)Cc2c(sc3nc(SC)n(-c4ccc(OC)cc4)c(=O)c23)CO1 (stereo not drawn)	i
SMILES	ST2 IL33 inh
COc1ccc(-c2cc3cc(Br)ccc3oc2=O)cc1	i
COc1ccc2cc3cc(C(=O)N4CCN(C)CC4)sc3nc2c1	i
Cc1ccc2c(c1)c1c(n2CCN2C(=O)c3ccccc3C2=O)C(=O)CCC1	i
Cc1ccccc1NCC(=O)c1ccc([N+](=O)[O-])cc1	48%*
Cc1cccc(C(O)(CCN2CCCCC2)c2ccccc2)c1 (stereo not drawn)	i
O=S(=O)(c1ccc([C@@H]2Nc3ccc(Br)cc3[C@@H]3C=CC[C@@H]32)cc1)N1CCOCC1	i
